Screening results deposited in PubChem by National Center for Advancing Translational Sciences (NCATS).
Nrf2 ARE act – activators of Nrf2 (ARE) signaling. AREc32 ARE-luciferase reporter (MCF7-derived line), luminescence, 24 h. Potency, µM (doses to about 46.1 µM), for the others: at the top dose activation, most hits filed as activators. actives 0.31% (n = 410,000). AID 624171; further: % of control where 0% means no effect; nearly all actives have a fitted effect of over 65% in size
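Cells of the AREc32 ARE-luciferase line are plated in OPTI-MEM containing 5% FBS and left overnight at 37 deg C. Compounds are pinned in, incubation continues 24 hr, and firefly luciferase signal is then measured.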
Nrf2 inh – Nrf2 pathway inhibition; Potency, µM (doses to about 46 µM), without a hit: top-dose activity change, negative = inhibition, actives largely listed as inhibitors; A549 ARE-Fluc reporter, luciferase luminescence, 18-24 h; AID 504444; actives 2.1% (n = 360,000); further: on the % scale 0 is the no-effect control and ±100 the full control effect; nearly all actives have a fitted effect of over 60% in size
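Cells were seeded and rested 2 h, then exposed to compounds for 18-24 h. CellTiter-Fluor was read first as a viability measure. BugLite was added 15 min before the final luminescent read of ARE-luciferase activity in A549 cells.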
HepG2 viability – kills HepG2 cells in TGF-b inhibitor counter-screen; HepG2 CAGA-GFP viability, ATP luminescence, 18 h; Potency, µM (highest dose often 46.1 µM), for inactives: top-dose activity change, negative = cytotoxicity, actives largely listed as cytotoxic; actives 0.76% (n = 410,000); AID 588856
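CellTiter-Glo luminescence gave cytotoxicity after 18 hours at 37 degrees C. The cells were HepG2 CAGA-GFP in 1% FBS DMEM, stimulated with 500 pg/mL TGF-beta after compound addition. %Activity was normalised to no-cell wells (complete cell-killing) and DMSO (no toxicity), and curves were fitted and classified.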
A549 tox – A549 cytotoxicity, counter-screen for Nrf2 inhibitors; A549 ARE-Fluc cells, CellTiter-Fluor viability, 18-24 h; Potency, µM (top dose mostly 46 µM), inactives show at the highest dose activity change, negative = cytotoxicity, most hits filed as inhibitors; actives 0.16% (n = 390,000); AID 504648; further: on the % scale 0 is the no-effect control and ±100 the full control effect
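Cytotoxicity counterscreen: CellTiter-Fluor fluorescence was measured in A549 ARE_Fluc cells after 18-24 h of compound exposure in a concentration series. The subsequent BugLite luminescent read reports ARE-luciferase activity.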
TGFb SMAD3 inh – blocks TGF-b signaling; HepG2 CAGA-GFP TGF-b/SMAD3 reporter, GFP fluorescence, 18 h; TGF-beta stimulated, 500 pg/mL final; Potency, µM (series often up to 46.1 µM), for the others: top-dose activity, negative = inhibition, usual class: inhibitors; actives 1.2% (n = 410,000); AID 588855; further: on the % scale 0 is the no-effect control and ±100 the full control effect; nearly all actives have a fitted effect of over 65% in size
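Smad-responsive CAGA-GFP expression was quantified in HEPG2 cells exposed to compounds and 500 pg/mL final TGF-beta for 18 h at 37 degrees C; unstimulated wells defined full inhibition.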
Numbers without * were called inactive; ? = inconclusive; / = not tested or not shown; [ ] = dose if it differs, or a comment. Compounds with a hit are over-represented: about 3.6% of the library has one in this group of screens. The call rests on the fitted dose curve; in most records, active means well fitted curve in the direction sought with a large enough effect; inconclusive means small, poorly fitted or top-dose-only effect, or another doubt; inactive means no such curve, though single readings can be large; an effect the other way counts as inactive or inconclusive. Potency means the concentration at half of the fitted maximal effect.

SMILES | Nrf2 ARE act | Nrf2 inh | HepG2 viability | A549 tox | TGFb SMAD3 inh
CCOC(=O)c1ccc(N2C(=O)c3n[nH]c(C)c3C2c2ccc(OCC)cc2)cc1 (configuration not stated) | -4% | ? | -117% | -15% | 11µM*
CC(O)(c1cccc(F)c1)c1nc(-c2cccc(C(F)(F)F)c2)cs1 (configuration not stated) | -1% | / | 16µM* | / | ?
O=C(CC(Nc1ccccc1Cl)C(=O)O)c1ccccc1 (configuration not stated) | ? | ? | -1% | 2% | 1%
COC(=O)C(NC(=O)c1ccccc1Cl)(Nc1ncc(S(=O)(=O)c2ccc([N+](=O)[O-])cc2)s1)C(F)(F)F (configuration not stated) | 22% | 21µM* | -4% | -26% | ?
O=C(Nc1nc2ccccc2n1CCN1CCOCC1)c1ccc(Cn2cc([N+](=O)[O-])cn2)o1 | 6% | -5% | 3% | 10% | 1%
CCn1cc(CN(C)C(=O)CSc2nc(-c3ccco3)cc(C(F)(F)F)n2)c(C)n1 | 0% | ? | 3% | -11% | -3%
CCOC(=O)c1c(C)oc2ccc(O)c(CN(C)C)c12 | 0% | / | 14% | -3% | 28%
CCOC(=O)N1CCN(S(=O)(=O)c2ccc(C(=O)NNc3nc4c(C)cccc4s3)cc2)CC1 | -2% | ? | -31% | -18% | ?
Cc1cc(S(=O)(=O)NC2CCCCC2)ccc1-n1cnnn1 | -1% | 12µM* | 1% | -6% | 5%
Cc1ccccc1-c1noc(CSc2nc3ccccc3[nH]2)n1 | 0% | 18µM* | -21% | -5% | ?
Cc1cc(C)n2nc(-c3ccccc3)cc2n1 | 8.9µM* | ? | 0% | 9% | 61%
CCC(COC(=O)c1ccccc1)Oc1cc(NCc2ccccc2)c2ncn(C(C)C)c2c1 (configuration not stated) | -5% | 23µM* | -85% | 16µM* | ?
COC(=O)C1CN(C(=O)COc2cc(C)c(Cl)c(C)c2)c2ccccc2O1 (configuration not stated) | 0% | 0% | -42% | -4% | -17%
COc1ccc(NC(=O)N2CCCc3ccccc32)cc1 | 4% | 26% | 0% | / | -15%
CCc1ccc(NC(=O)CCc2c(C)nc3nc(-c4cc(OC)cc(OC)c4)nn3c2C)cc1 | -1% | ? | -23% | 0% | -2%
CC(C)n1cnc2c(NCc3ccccc3)cc(N[C@H](C)CO)cc21 | -3% | ? | 0.63µM* | 23µM* | ?
O=[N+]([O-])c1ccc(/C=N/Nc2nc(N3CCCCC3)nc(N3CCCCC3)n2)o1 | 6% | 18µM* | -20% | ? | -12%
Cc1n(Cc2ccccc2)c2ccccc2[n+]1Cc1ccccc1 | -1% | 16µM* | -25% | -7% | ?
O=c1c2ccccc2oc2cc(C#CC3(O)CCCCC3)ccc12 | -4% | ? | -27% | -14% | -1%
CCOC(=O)CN1C(=O)CC(c2ccccc2)C1=O (configuration not stated) | -1% | -16% | 19% | 0% | 11%
COc1ccc(CN2CCC(N3CC(C)OC(C)C3)CC2)c(OC)c1OC (configuration not stated) | -1% | -2% | 4% | -6% | -11%
CS(=O)(=O)c1nc(S(=O)(=O)c2ccc(Cl)cc2)c(N2CCC(C(N)=O)CC2)s1 | ? | -49% | -2% | -10% | 7%
COc1ccc(NC(=O)CSc2nc(C3CC3)nc3ccccc23)cc1 | 11% | ? | -11% | -13% | -2%
COc1ccccc1-c1ccc(/C=C2\C=CC(=O)O2)o1 | 16µM* | 1% | -16% | 1% | 2%
CC(=O)c1cccc(NC(=O)CSc2ccc(-c3ccccn3)nn2)c1 | 3% | 21µM* | -13% | -13% | ?
CC(=O)N1c2ccc(S(=O)(=O)NCCC(=O)NCCc3ccc(C)cc3)cc2CC1C (configuration not stated) | 0% | 16µM* | -5% | -8% | -24%
O=C1CC(c2ccccc2)Cc2[nH]c(=O)c(C(=O)Nc3ccc(F)cc3)cc21 (configuration not stated) | -1% | / | -31% | -1% | -3%
CCOc1ccccc1NC(=O)c1nc(S(=O)(=O)Cc2cccc(C)c2)ncc1Cl | 8% | ? | -21% | -17% | ?
